HCMV inh: blocks human cytomegalovirus replication; HFF cells, HCMV-luciferase reporter, 72 h; active compounds read low; AID 1259415; activity change, negative = inhibition, % at 57.5 µM; 410,000 tested, 4.5% active; in the data active means activity change below about -60%; inconclusive means no clear call, values can overlap the other calls; inactive means above about -39%; further: on the % scale 0 is the no-effect control and ±100 the full control effect
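Two-dose cell screen: HFF monolayers treated with compounds and infected with luciferase-expressing HCMV at 1 PFU/cell, 72 h at 37C, then lysed for luciferase measurement.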
HCV inh: blocks hepatitis C virus. Potency, µM (doses to about 41.8 µM), inactives show at the top dose activity change, negative = inhibition, usual class: inhibitors. 340,000 tested, 3.4% active. AID 651820. Huh7.5.1 HCVcc-Cre infection, luciferase reporter, 44 h; active means well fitted inhibition curve with a large enough effect; inconclusive means small, poorly fitted or top-dose-only effect, or another doubt; inactive means no such curve, though single readings can be large or run the other way; further: potency means the concentration at half of the fitted maximal effect; on the % scale 0 is the no-effect control and ±100 the full control effect
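Infectious HCV cell culture screen: compound-treated cells (1,000/well, pre-plated 4 h) are infected with HCVcc-Cre at roughly 0.5 moi and grown 44 h. Infection is quantified by luciferase signal after 15 min substrate incubation at room temperature.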
SARS PLP yeast: inhibitors of SARS-CoV papain-like protease in yeast | S. cerevisiae expressing SARS-CoV PLpro, growth rescue | Potency, µM (doses to about 32.9 µM), for inactives: at the top dose activity, positive = growth rescue, hits mostly activators | 330,000 tested, 0.19% active; calls by dose curve; further: potency means the concentration at half of the fitted maximal effect; 0% is about no effect; nearly all actives have a fitted effect of over 55% in size
Lassa entry inh: blocks Lassa virus binding to or entry into cells; Lassa virus pseudotype entry inhibition, cell reporter; Potency, µM (doses to about 37.9 µM), inactives show top-dose activity change, negative = inhibition, hits mostly inhibitors; 300,000 tested, 1.2% active; calls by dose curve; tested in HEK293 cells; further: potency means the concentration at half of the fitted maximal effect; on the % scale 0 is the no-effect control and ±100 the full control effect; nearly all actives have a fitted effect of over 50% in size
FMDV inh: blocks foot and mouth disease virus; FMDV antiviral cell-based qHTS; 410,000 tested, 1.2% active; Potency, µM (series often up to 57.9 µM), for the others: at the highest dose activity change, negative = inhibition, usual class: inhibitors; AID 1159524; calls by dose curve; tested in HEK293T cells; further: read-out not given here; potency means the concentration at half of the fitted maximal effect; on the % scale 0 is the no-effect control and ±100 the full control effect; nearly all actives have a fitted effect of over 45% in size
MARV entry inh: blocks Marburg virus binding to or entry into cells. Marburg virus pseudotyped entry inhibition, cell reporter. Potency, µM (titrated, usually from 37.8 µM), for the others: at the highest dose activity change, negative = inhibition, actives largely listed as inhibitors. 300,000 tested, 1.8% active. AID 540276; calls by dose curve; tested in HEK293 cells; further: potency means the concentration at half of the fitted maximal effect; on the % scale 0 is the no-effect control and ±100 the full control effect
An asterisk follows results filed as active; ? = inconclusive; / = no result given; [ ] = dose if it differs, or a comment. A selection: hits, their analogues and other compounds. The true share with any hit is near 8%.

SMILES	HCMV inh	HCV inh	SARS PLP yeast	Lassa entry inh	FMDV inh	MARV entry inh
COc1ccc(CCNC(=O)c2c(N)n(CCN3CCOCC3)c3nc4ccccc4nc23)cc1OC	39	?	4%	18µM*	/	?
c1ccc(-c2cnnc(-c3ccccn3)n2)cc1	-3	11%	/	/	50%	/
CC1=CC2OC3CC4OC(=O)C=CC=CC(C(C)O)OCC(O)C(C)CC(=O)OCC2(CC1O)C4(C)C31CO1 (centres undefined)	-97*	/	/	?	/	-72%
COc1ccccc1NS(=O)(=O)c1cc(NC(=O)c2ccco2)ccc1N1CCOCC1	37	-28%	0%	4%	31%	-5%[46.1 µM]
Cn1cc(CN2CCN(c3ccccc3)CC2)c2ccccc21	8	?	?	-18%	-11%	15µM*
COc1ccc2c(c1)CCc1cnc(N)nc1-2	-68*	?	0%	1%	29%	?
COc1ccc(CNc2ncnc3ccc(-c4ccccc4CN(C)C)cc23)c(OC)c1	/	/	/	/	3%	/
COc1ccc(-c2oc3ccc(N4CCOCC4)cc3c2C#CC2(O)CCCCC2)cc1	5	10µM*	/	/	15%	/
COc1ccc2[nH]c3c(c2c1)CCN1C(=O)N([C@@H](C)C(=O)NCc2ccccc2)C(=O)[C@]31C	14	-24%	5%	/	-1%	/
O=C(CC1Nc2c3ccccc3nc(=S)n2C1=O)NC1CCCCC1 (centres undefined)	-64*	/	0%	/	/	/
CCOC(=O)c1c(NC(=O)C(C)N2CCN(C(=O)c3ccco3)CC2)sc2c1CCCC2 (centres undefined)	-39	10µM*	-22%	11µM*	?	?
COc1ccc(-c2c(C)nc3c(-c4ccsc4)cnn3c2N)cc1	63	-5%	1%	/	22%	/
CCc1nn(CC(=O)N2CCN(c3cccc(C)c3C)CC2)c(=O)c2cc3sccc3n12	-19	/	/	/	-17%	28%[46.1 µM]
Cc1cnc(SCc2ccccn2)nc1C1CCCN(C(=O)c2scc3c2CCCC3)C1 (centres undefined)	/	/	/	/	16µM*	/
Cn1c(C2CCC2)nc2cc(C(=O)N3CCOc4ccccc4C3)cc(NC(=O)C3CCCO3)c21 (centres undefined)	/	/	/	/	-7%	/
CCN(CC)CCC(=O)Nc1cccc2c1C(=O)c1ccccc1C2=O	-99*	?	-3%	12%	5%	?
CCc1c(C)nc2ncnn2c1NCc1cccs1	-69*	-22%	-3%	-27%	/	?
COc1cc(SC)ccc1C(=O)Nc1ccccc1	129	?	-10%	-24%	20%	?
CCc1nnc2c(Nc3cccc(F)c3)nc3ccc(C(=O)c4ccccc4)cc3n12	-5	/	/	?	-5%	?
CCCCn1c(=N)n(CC(O)c2ccccc2)c2ccccc21 (centres undefined)	?	?	1%	?	-17%	13µM*
CS(=O)(=O)N1CCN(C(=O)C2c3ccccc3Oc3ccccc32)CC1	54	1%	-2%	17%	-7%	2%
COc1cc2cc(CNc3ccc(C)cc3)c(=O)n(CC(=O)Nc3ccc(F)cc3F)c2cc1OC	33	/	/	29%[46.1 µM]	47%	/
Cc1cc(Br)ccc1NC(=S)Nc1cccc([N+](=O)[O-])c1	-64*	?	-13%	-3%	-23%	25%
COc1ccccc1NS(=O)(=O)c1cc(NC(=O)CC(C)(C)C)ccc1N1CCOCC1	?	?	1%	-27%	56%	?
Oc1ccccc1C1CC(c2cccs2)=NC(c2ccc(Cl)cc2)N1 (centres undefined)	-70*	?	-6%	/	-15%	/
SMILES	HCMV inh	HCV inh	SARS PLP yeast	Lassa entry inh	FMDV inh	MARV entry inh
CCC(C(=O)Nc1ccc(N2CCOCC2)c(S(=O)(=O)Nc2ccccc2OC)c1)c1ccccc1 (centres undefined)	-81*	?	1%	?	57%	?
N#Cc1c(N)n(CCNC(=O)c2ccccc2)c2nc3ccccc3nc12	-66*	0%	14%	-5%	-21%	-1%
CCN(CC)CCCNC(=O)c1cc(-c2ccccc2)c(N2CCCCC2)s1	-18	6.3µM*	2%	16µM*	?	?
COc1cc(Cl)cc2c1Sc1ccccc1/C2=C/CCN(C)C	/	4.5µM*	-3%	?	-15%	?
O=C(CSc1nc2ccccc2nc1Cc1ccccc1)N1CCc2ccccc21	0	/	/	-1%[46.1 µM]	-1%	/
CC1=C(C(=O)Nc2ccc(C)cc2C)C(C(C)C)n2nc(SCc3ccccc3Cl)nc2N1 (centres undefined)	9	/	/	5%[46.1 µM]	-15%	-3%[46.1 µM]
O=S(=O)(c1ccc(Oc2ccc(S(=O)(=O)N3CCOCC3)cc2)cc1)N1CCOCC1	-66*	?	0%	-29%	?	-14%
C[n+]1ccc(-c2ccccc2)c2ccccc21	-87*	?	0%	/	?	/
c1ccc(CN=C(NCc2ccccc2)NCc2ccccc2)cc1	-15	?	/	?	?	?
CCNC(=O)C1CCCN(c2nn3cc(-c4ccc(C)cc4)nc3s2)C1 (centres undefined)	?	/	/	19%[46.1 µM]	20µM*	/
N#Cc1ccccc1NC(=O)C(=O)NCC(c1cccnc1)N1CCN(c2ccccc2)CC1 (centres undefined)	5	/	/	0%[46.1 µM]	0%	/
Clc1ccc([C@@H](c2ccccc2Cl)C(Cl)Cl)cc1	/	/	/	/	/	-12%
CCn1cc2nc(SCc3cccc(C(F)(F)F)c3)n(Cc3ccc(Cl)cc3)c(=O)c2n1	-34	/	/	-2%[46.1 µM]	?	/
CC(C)Cc1ccc(CN2CCCC(NC(=O)c3cccc(-n4cnnc4)c3)C2)cc1 (centres undefined)	-60*	?	-1%	-19%	?	?
COc1ccc(C)cc1NC(=O)CN(c1cc(C(F)(F)F)ccc1Cl)S(C)(=O)=O	-9	/	/	-8%[46.1 µM]	2%	?
Cc1nc(Nc2cccc(O)c2)c2oc3ccccc3c2n1	78	13µM*	0%	/	-23%	/
CCCSCCCNC(=O)CN1C(=O)COc2ccc(S(=O)(=O)N3CCC(C)CC3)cc21	-8	/	/	-6%[46.1 µM]	-13%	-1%[46.1 µM]
O=C(NCc1ccco1)c1ccc([N+](=O)[O-])o1	-66*	-27%	2%	-13%	-20%	3%[46.1 µM]
O=C1NCCOC(=O)[C@@H](Cc2ccc(F)cc2)CC/C=C/C[C@H]1CC(=O)N(CCO)Cc1ccccc1	-33	11µM*	-2%	/	?	/
C=CCS/C(N)=N\N=C\c1c(O)ccc2ccccc12	53	22µM*	-3%	/	44%	/
c1ccc2c(CNC3CCCCC3)c[nH]c2c1	-29	4%	-2%	-5%	-27%	?
CCc1cc2c(cc3c(=O)n(CC(=O)NCc4cc(Br)ccc4OC)ncn32)s1	78	/	/	/	-4%	10%[46.1 µM]
CN(C)c1ccc(NC(=O)CN2CCN(CC(=O)Nc3ccc(Br)cc3)CC2)cc1	15	/	/	-1%[46.1 µM]	-11%	/
